# Assay results published in PMC7862700, “An all-to-all approach to the identification of sequence-specific readers for epigenetic DNA modifications on cytosine”.
# Columns and labels:
# Assay in all cases: DAPPL (digital affinity profiling via proximity ligation, sequencing); 10 mM Tris-HCl pH 7.5, 50 mM NaCl, 1 mM DTT, 4% glycerol, room temperature, 30 min; GST-TFs on glutathione beads, 16-mer random dsDNA library, 0.1% formaldehyde crosslink after washing; high values mean tight binding
# Details in all cases: protein: recombinant; tags: N-terminal GST; dsDNA, one strand shown
# FLI1 = target: T1, FLI1 (Homo sapiens, UniProt Q01543 1-452)
# T1 sequence: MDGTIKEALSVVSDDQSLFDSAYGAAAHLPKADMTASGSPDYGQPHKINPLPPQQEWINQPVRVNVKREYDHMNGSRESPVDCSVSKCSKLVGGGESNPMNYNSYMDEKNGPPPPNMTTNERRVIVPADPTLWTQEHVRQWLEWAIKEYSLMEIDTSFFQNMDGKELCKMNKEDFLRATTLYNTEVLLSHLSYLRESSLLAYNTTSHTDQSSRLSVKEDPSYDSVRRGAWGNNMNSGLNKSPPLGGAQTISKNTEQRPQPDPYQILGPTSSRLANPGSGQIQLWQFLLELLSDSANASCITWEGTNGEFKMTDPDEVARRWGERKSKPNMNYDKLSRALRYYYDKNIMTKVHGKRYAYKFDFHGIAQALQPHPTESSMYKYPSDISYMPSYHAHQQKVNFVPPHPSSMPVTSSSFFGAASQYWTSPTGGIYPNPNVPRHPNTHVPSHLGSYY
# In short: (§1)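 GST fusions of human transcription factors were expressed in yeast and captured with glutathione beads. Once given DNA barcodes and pooled alongside a tag-only sample, they were incubated for 30 min at room temperature with 200 nmole of a random double-stranded 16-mer DNA library in Tris/NaCl/DTT/glycerol buffer, then washed, crosslinked (0.1% formaldehyde), proximity-ligated, PCR-amplified and sequenced on an Illumina NextSeq500. The binding signal of each hexamer is its read frequency for a factor divided by its frequency for the tag-only sample.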
# ELK1 = target: T2, ELK1 (Homo sapiens, UniProt P19419 1-428)
# T2 sequence: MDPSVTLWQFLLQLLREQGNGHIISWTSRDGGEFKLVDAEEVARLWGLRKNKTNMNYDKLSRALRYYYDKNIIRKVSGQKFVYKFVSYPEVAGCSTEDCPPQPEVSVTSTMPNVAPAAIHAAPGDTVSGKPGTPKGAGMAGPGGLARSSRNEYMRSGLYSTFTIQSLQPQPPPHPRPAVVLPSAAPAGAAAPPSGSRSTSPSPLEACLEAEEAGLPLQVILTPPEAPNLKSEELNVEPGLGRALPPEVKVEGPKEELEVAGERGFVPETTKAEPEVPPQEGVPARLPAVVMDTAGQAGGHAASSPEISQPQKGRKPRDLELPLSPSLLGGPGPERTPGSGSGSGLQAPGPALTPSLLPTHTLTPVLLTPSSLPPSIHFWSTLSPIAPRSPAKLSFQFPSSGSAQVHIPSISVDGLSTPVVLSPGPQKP
# In short: as §1
# GABPA = target: T3, GABPA (Homo sapiens, UniProt Q06546 1-454)
# T3 sequence: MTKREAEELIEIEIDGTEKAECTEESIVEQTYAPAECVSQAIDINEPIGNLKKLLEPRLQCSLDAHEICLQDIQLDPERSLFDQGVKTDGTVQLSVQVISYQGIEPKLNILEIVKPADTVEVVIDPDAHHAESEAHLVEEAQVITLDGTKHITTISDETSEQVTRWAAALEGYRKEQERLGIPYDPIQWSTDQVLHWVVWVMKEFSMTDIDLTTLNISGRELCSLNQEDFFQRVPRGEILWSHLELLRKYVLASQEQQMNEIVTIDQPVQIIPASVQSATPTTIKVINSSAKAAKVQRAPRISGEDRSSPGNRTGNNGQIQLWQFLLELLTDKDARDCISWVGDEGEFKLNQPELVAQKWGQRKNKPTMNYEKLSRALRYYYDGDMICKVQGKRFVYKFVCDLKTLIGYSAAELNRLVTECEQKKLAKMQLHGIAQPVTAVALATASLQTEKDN
# In short: as §1
# ERG = target: T4, ERG (Homo sapiens, UniProt P11308 1-479)
# T4 sequence: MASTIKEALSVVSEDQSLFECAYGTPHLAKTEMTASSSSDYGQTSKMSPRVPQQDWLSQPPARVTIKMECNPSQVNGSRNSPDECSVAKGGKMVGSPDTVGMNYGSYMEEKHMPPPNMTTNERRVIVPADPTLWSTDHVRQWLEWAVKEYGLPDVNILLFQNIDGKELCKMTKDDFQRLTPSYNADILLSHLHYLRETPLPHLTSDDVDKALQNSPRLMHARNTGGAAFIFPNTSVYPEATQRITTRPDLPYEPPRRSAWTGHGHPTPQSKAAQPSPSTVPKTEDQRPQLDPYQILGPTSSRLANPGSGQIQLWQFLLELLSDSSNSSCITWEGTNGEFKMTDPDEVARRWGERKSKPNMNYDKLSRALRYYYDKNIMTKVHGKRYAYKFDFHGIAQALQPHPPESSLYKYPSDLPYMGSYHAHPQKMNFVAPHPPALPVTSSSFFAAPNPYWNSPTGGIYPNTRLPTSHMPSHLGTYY
# In short: as §1
# ELF1 = ELF1 (Homo sapiens, UniProt P32519 1-619)
# ELF1, sequence (P32519 whole entry): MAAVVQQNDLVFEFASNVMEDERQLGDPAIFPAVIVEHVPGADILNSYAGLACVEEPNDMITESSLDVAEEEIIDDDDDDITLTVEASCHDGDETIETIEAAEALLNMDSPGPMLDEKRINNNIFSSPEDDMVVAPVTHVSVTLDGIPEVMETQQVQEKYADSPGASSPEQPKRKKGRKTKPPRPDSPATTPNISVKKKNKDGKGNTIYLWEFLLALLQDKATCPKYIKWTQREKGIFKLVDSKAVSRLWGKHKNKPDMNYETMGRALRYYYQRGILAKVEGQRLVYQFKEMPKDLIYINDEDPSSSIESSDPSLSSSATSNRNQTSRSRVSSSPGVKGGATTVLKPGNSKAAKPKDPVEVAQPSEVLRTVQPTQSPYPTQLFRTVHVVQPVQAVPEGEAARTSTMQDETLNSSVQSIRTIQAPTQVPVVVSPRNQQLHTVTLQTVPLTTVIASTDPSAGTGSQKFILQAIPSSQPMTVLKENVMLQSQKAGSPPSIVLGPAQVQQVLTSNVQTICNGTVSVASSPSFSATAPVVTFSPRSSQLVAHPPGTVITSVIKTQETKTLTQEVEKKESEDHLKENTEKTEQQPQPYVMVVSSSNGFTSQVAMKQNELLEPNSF
# In short: as §1
# EHF = target: T5, EHF (Homo sapiens, UniProt Q9NZC4 1-300)
# T5 sequence: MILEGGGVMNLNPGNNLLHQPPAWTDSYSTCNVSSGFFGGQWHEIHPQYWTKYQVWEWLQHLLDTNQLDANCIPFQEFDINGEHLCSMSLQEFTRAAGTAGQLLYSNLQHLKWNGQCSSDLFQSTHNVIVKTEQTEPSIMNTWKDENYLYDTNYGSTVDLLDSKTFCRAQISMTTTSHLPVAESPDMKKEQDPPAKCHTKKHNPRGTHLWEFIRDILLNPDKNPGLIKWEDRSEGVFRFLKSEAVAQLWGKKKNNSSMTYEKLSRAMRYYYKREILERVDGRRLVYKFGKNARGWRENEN
# In short: as §1
# SPI1 = SPI1 (Homo sapiens, UniProt P17947 1-270)
# In short: as §1
# SPIB = SPIB (Homo sapiens, UniProt Q01892 1-262)
# SPIB, sequence (Q01892 whole entry): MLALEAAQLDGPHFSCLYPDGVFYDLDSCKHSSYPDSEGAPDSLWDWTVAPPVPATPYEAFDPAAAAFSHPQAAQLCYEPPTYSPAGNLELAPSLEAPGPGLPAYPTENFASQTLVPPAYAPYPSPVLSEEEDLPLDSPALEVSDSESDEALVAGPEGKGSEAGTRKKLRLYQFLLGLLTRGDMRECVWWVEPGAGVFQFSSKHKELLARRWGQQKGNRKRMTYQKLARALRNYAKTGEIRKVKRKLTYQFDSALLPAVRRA
# In short: as §1
# ELK3 = target: T6, ELK3 (Homo sapiens, UniProt P41970 1-407)
# T6 sequence: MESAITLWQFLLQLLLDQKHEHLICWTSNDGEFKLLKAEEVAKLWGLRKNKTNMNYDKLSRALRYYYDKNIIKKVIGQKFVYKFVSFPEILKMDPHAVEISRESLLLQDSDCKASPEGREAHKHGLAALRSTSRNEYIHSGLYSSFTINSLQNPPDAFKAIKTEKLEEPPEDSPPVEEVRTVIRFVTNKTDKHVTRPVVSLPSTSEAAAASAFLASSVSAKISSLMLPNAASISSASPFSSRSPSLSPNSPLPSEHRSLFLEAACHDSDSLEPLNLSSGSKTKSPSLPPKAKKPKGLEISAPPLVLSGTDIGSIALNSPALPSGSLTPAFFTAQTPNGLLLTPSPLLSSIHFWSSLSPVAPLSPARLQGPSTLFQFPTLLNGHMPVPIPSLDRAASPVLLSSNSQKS
# In short: as §1
sequence,measurement,setting,value
AAACTT,binding signal,FLI1,"1.27 fold enrichment (6-mer frequency, TF over GST control)"
same,binding signal,ELK1,"1.22 fold enrichment (6-mer frequency, TF over GST control)"
same,binding signal,GABPA,"1.31 fold enrichment (6-mer frequency, TF over GST control)"
same,binding signal,ERG,"1.24 fold enrichment (6-mer frequency, TF over GST control)"
same,binding signal,ELF1,"1.24 fold enrichment (6-mer frequency, TF over GST control)"
same,binding signal,EHF,"1.31 fold enrichment (6-mer frequency, TF over GST control)"
same,binding signal,SPI1,"1.24 fold enrichment (6-mer frequency, TF over GST control)"
same,binding signal,SPIB,"1.25 fold enrichment (6-mer frequency, TF over GST control)"
same,binding signal,ELK3,"1.3 fold enrichment (6-mer frequency, TF over GST control)"
